Measurements reported in PubChem BioAssay AID1159580 (chemical genetic matrix, 2015).
Screen size: about 5,500 compounds; about 2,000 (36%) were called active. Roughly 18% stayed inconclusive and do not appear here. No stated cut-off is given here; in the data, active means normalized growth mostly below about 0.91 (no sharp cut-off); inconclusive means no clear call, values can overlap the other calls; inactive means mostly above about 0.92. The list shows a part of the results.

Assay: chemical genetic growth profiling, strain panel (AID 1159580);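 further: tested at 20 µM; growth read once vehicle control cultures reached saturation at 30 °C; 1 = growth at the plate median or of vehicle wells; lower values mean less growth of the strain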
Details: growth OD
[1] = S. cerevisiae deletion strains, locus YDL101C, strain DUN1, active compounds read low
[2] = S. cerevisiae deletion strains, locus YHR030C, strain SLT2, active compounds read low

Measured: normalized growth

O=[N+]([O-])c1ccc(ON=C2CCCCC2)c([N+](=O)[O-])c1
inactive: S. cerevisiae deletion strains, locus YAR019C, strain CDC15, active compounds read low 0.982 | S. cerevisiae deletion strains, locus YBL105C, strain PKC1, active compounds read low 0.998 | S. cerevisiae deletion strains, locus YBR135W, strain CKS1, active compounds read low 0.997 | S. cerevisiae deletion strains, locus YBR136W, strain MEC1, active compounds read low 0.996 | S. cerevisiae deletion strains, locus YBR160W, strain CDC28, active compounds read low 0.997 | S. cerevisiae deletion strains, locus YDL017W, strain CDC7, active compounds read low 0.995 | S. cerevisiae deletion strains, locus YDL028C, strain MPS1, active compounds read low 0.988 | S. cerevisiae deletion strains, locus YDL108W, strain KIN28, active compounds read low 1 | S. cerevisiae deletion strains, locus YDL132W, strain cdc53, active compounds read low 0.981 | S. cerevisiae deletion strains, locus YDL214C, strain PRR2, active compounds read low 0.875 | S. cerevisiae deletion strains, locus YDR054C, strain cdc34, active compounds read low 0.981 | S. cerevisiae deletion strains, locus YDR226W, strain ADK1, active compounds read low 0.987 | S. cerevisiae deletion strains, locus YDR477W, strain SNF1, active compounds read low 0.827 | S. cerevisiae deletion strains, locus YER123W, strain YCK3, active compounds read low 0.722 | S. cerevisiae deletion strains, locus YER133W, strain GLC7, active compounds read low 0.786 | S. cerevisiae deletion strains, locus YFL009W, strain cdc4, active compounds read low 0.975 | S. cerevisiae deletion strains, locus YFL029C, strain CAK1, active compounds read low 0.987 | S. cerevisiae deletion strains, locus YFR003C, strain YPI1, active compounds read low 0.999 | S. cerevisiae deletion strains, locus YFR019W, strain FAB1, active compounds read low 0.887 | S. cerevisiae deletion strains, locus YFR028C, strain CDC14, active compounds read low 0.983 | S. cerevisiae deletion strains, locus YGR040W, strain KSS1, active compounds read low 0.84 | S. cerevisiae deletion strains, locus YGR052W, strain FMP48, active compounds read low 0.877 | S. cerevisiae deletion strains, locus YGR092W, strain DBF2, active compounds read low 0.602 | S. cerevisiae deletion strains, locus YHR079C, strain IRE1, active compounds read low 0.721 | S. cerevisiae deletion strains, locus YHR082C, strain KSP1, active compounds read low 0.966 | S. cerevisiae deletion strains, locus YIL147C, strain SLN1, active compounds read low 0.984 | S. cerevisiae deletion strains, locus YJL095W, strain BCK1, active compounds read low 0.568 | S. cerevisiae deletion strains, locus YJL128C, strain PBS2, active compounds read low 0.995 | S. cerevisiae deletion strains, locus YJL157C, strain FAR1, active compounds read low 0.84 | S. cerevisiae deletion strains, locus YJR016C, strain ILV3, active compounds read low 0.981 | S. cerevisiae deletion strains, locus YJR066W, strain TOR1, active compounds read low 0.801 | S. cerevisiae deletion strains, locus YKL067W, strain YNK1, active compounds read low 0.853 | S. cerevisiae deletion strains, locus YKL101W, strain HSL1, active compounds read low 0.879 | S. cerevisiae deletion strains, locus YKL193C, strain SDS22, active compounds read low 0.988 | S. cerevisiae deletion strains, locus YKL203C, strain TOR2, active compounds read low 0.797 | S. cerevisiae deletion strains, locus YLR133W, strain CKI1, active compounds read low 0.88 | S. cerevisiae deletion strains, locus YLR403W, strain SFP1, active compounds read low 0.798 | S. cerevisiae deletion strains, locus YML070W, strain DAK1, active compounds read low 0.852 | S. cerevisiae deletion strains, locus YMR001C, strain CDC5, active compounds read low 0.989 | S. cerevisiae deletion strains, locus YMR205C, strain PFK2 (second series), active compounds read low 0.865 | S. cerevisiae deletion strains, locus YMR277W, strain FCP1, active compounds read low 0.989 | S. cerevisiae deletion strains, locus YNL006W, strain LST8, active compounds read low 0.991 | S. cerevisiae deletion strains, locus YNL020C, strain ARK1, active compounds read low 0.881 | S. cerevisiae deletion strains, locus YNL161W, strain CBK1, active compounds read low 0.984 | S. cerevisiae deletion strains, locus YNL183C, strain NPR1, active compounds read low 0.795 | S. cerevisiae deletion strains, locus YNL207W, strain RIO2, active compounds read low 0.969 | S. cerevisiae deletion strains, locus YNL222W, strain SSU72, active compounds read low 1 | S. cerevisiae deletion strains, locus YNL307C, strain MCK1 (second series), active compounds read low 0.699 | S. cerevisiae deletion strains, locus YOL078W, strain AVO1, active compounds read low 0.993 | S. cerevisiae deletion strains, locus YOL136C, strain PFK27, active compounds read low 0.878 | S. cerevisiae deletion strains, locus YOR061W, strain CKA2, active compounds read low 0.865 | S. cerevisiae deletion strains, locus YOR119C, strain RIO1, active compounds read low 0.839 | S. cerevisiae deletion strains, locus YOR231W, strain MKK1, active compounds read low 0.776 | S. cerevisiae deletion strains, locus YOR329C, strain SCD5, active compounds read low 0.994 | S. cerevisiae deletion strains, locus YPL031C, strain PHO85, active compounds read low 0.808 | S. cerevisiae deletion strains, locus YPL153C, strain RAD53, active compounds read low 0.774 | S. cerevisiae deletion strains, locus YPL204W, strain HRR25, active compounds read low 0.74 | S. cerevisiae deletion strains, locus YPL209C, strain IPL1, active compounds read low 0.983 | S. cerevisiae deletion strains, locus YPR025C, strain CCL1, active compounds read low 1 | S. cerevisiae deletion strains, locus YPR106W, strain ISR1, active compounds read low 0.976 | S. cerevisiae deletion strains, locus YPR111W, strain DBF20, active compounds read low 0.974 | S. cerevisiae deletion strains, strain NNK1, active compounds read low 0.975 | S. cerevisiae deletion strains, strain TSCII, active compounds read low 0.968
active: [1] 0.876 | S. cerevisiae deletion strains, locus YDR052C, strain DBF4, active compounds read low 0.904 | [2] 0.608 | S. cerevisiae deletion strains, locus YHR205W, strain SCH9, active compounds read low 0.448 | S. cerevisiae deletion strains, locus YJR066W, strain TOR1 (second series), active compounds read low 0.429 | S. cerevisiae deletion strains, locus YKL048C, strain ELM1, active compounds read low 0.783 | S. cerevisiae deletion strains, locus YLR113W, strain HOG1, active compounds read low 0.749 | S. cerevisiae deletion strains, locus YPL256C, strain CLN2, active compounds read low 0.765

O=[N+]([O-])c1ccc(OCCO)c([N+](=O)[O-])c1
inactive: S. cerevisiae deletion strains, locus YAL013W, strain DEP1, active compounds read low 1 | S. cerevisiae deletion strains, locus YBR229C, strain ROT2, active compounds read low 0.978 | S. cerevisiae deletion strains, locus YCL061C, strain MRC1, active compounds read low 1.04 | [1] 1.01 | S. cerevisiae deletion strains, locus YDR150W, strain NUM1, active compounds read low 0.981 | S. cerevisiae deletion strains, locus YEL061C, strain CIN8, active compounds read low 0.954 | S. cerevisiae deletion strains, locus YGR078C, strain PAC10, active compounds read low 1.02 | [2] 1.23 | S. cerevisiae deletion strains, locus YHR087W, strain rtc3, active compounds read low 0.991 | S. cerevisiae deletion strains, locus YJL187C, strain SWE1, active compounds read low 0.991 | S. cerevisiae deletion strains, locus YJR043C, strain POL32, active compounds read low 1.01 | S. cerevisiae deletion strains, locus YJR075W, strain HOC1, active compounds read low 1.03 | S. cerevisiae deletion strains, locus YKL190W, strain CNB1, active compounds read low 1 | S. cerevisiae deletion strains, locus YLR039C, strain RIC1, active compounds read low 1.18 | S. cerevisiae deletion strains, locus YLR058C, strain SHM2 (second series), active compounds read low 0.998 | S. cerevisiae deletion strains, locus YLR085C, strain ARP6, active compounds read low 1 | S. cerevisiae deletion strains, locus YLR262C, strain YPT6, active compounds read low 1.14 | S. cerevisiae deletion strains, locus YML094W, strain GIM5, active compounds read low 1 | S. cerevisiae deletion strains, locus YMR219W, strain ESC1, active compounds read low 0.993 | S. cerevisiae deletion strains, locus YMR263W, strain SAP30, active compounds read low 1.01 | S. cerevisiae deletion strains, locus YNL153C, strain GIM3, active compounds read low 1.01 | S. cerevisiae deletion strains, locus YNL298W, strain CLA4 (second series), active compounds read low 0.987 | S. cerevisiae deletion strains, locus YNL322C, strain KRE1, active compounds read low 0.982 | S. cerevisiae deletion strains, locus YNR030W, strain Alg12, active compounds read low 0.997 | S. cerevisiae deletion strains, locus YOL006C, strain TOP1, active compounds read low 1.01 | S. cerevisiae deletion strains, locus YPL055C, strain LGE1, active compounds read low 0.989 | S. cerevisiae deletion strains, locus YPL241C, strain CIN2, active compounds read low 0.996 | S. cerevisiae deletion strains, locus YPR135W, strain CTF4, active compounds read low 1.11 | S. cerevisiae strains, strain wild type, active compounds read low 0.986
